Assay outcomes as filed in PubChem.
Shown is part of a subset that was picked to be rich in hits.
DUX4 inh – blocks DUX4-driven transcriptional activation; activity change, negative = inhibition, % (concentration not given with the values); AID 1224904; 293T-iDUX4 ZSCAN4-Gaussia luciferase reporter, 24 h; active compounds read low; 37,000 compounds, 0.8% hits;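 active = mean inhibition of at least 10% in the main channel, exceeding the control channel by a set limit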;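 also: 0% = median of neutral control wells and -100% = median of positive control wells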
Starred values were filed as active, the others as inactive; ! = repeats disagree.

SMILES | DUX4 inh
COc1ccc2c3c(n(C)c2c1)[C@@H](CO)N(C(=O)Cc1ccccn1)CC31CN(Cc2ccccn2)C1 | 9
COc1cccc(CN2[C@H](CO)[C@@H](c3ccccc3)C23CN(C(=O)C2CC2)C3)c1 | -6
COc1ccccc1CNC(=O)C[C@@H]1C[C@H]2c3cc(NC(=O)Nc4ccccc4F)ccc3O[C@H]2[C@H](CO)O1 | -9
CC(C)C#Cc1ccc([C@H]2[C@H]3CN(C(=O)Cc4cccnc4)CC(=O)N3[C@H]2CO)cc1 | 18
O=C(CC1CC1)N1[C@@H](CO)[C@@H]2c3ccccc3N(S(=O)(=O)c3ccc(F)cc3)C[C@@H]21 | -6
O=C1N[C@@H](Cc2ccccc2)COCc2cnnn2CC[C@@H]1Cc1cccc(F)c1 | 0
O=C(C[C@@H]1C[C@@H]2c3cc(NC(=O)Nc4ccc(C(F)(F)F)cc4)ccc3O[C@@H]2[C@H](CO)O1)NCc1ccc(Cl)cc1 | 3
Cc1ccccc1-c1ccc(C2[C@@H]3CN(C(=O)c4cnccn4)C[C@H]2N3)cc1 (stereo partly specified) | 4
CCCC#Cc1ccc([C@H]2[C@H](CO)N3CCCCN(Cc4ccncc4)C[C@@H]23)cc1 | 20
COc1ccc2c3c([nH]c2c1)[C@H](CO)N(C(=O)Nc1c(C)noc1C)CC31CCN(CC2CCCCC2)CC1 | 11
O=C(c1ccc2c(c1)OCO2)N1CC[C@@H]2[C@H](CO)Nc3ccc(C#Cc4ccccc4)cc3[C@@H]21 | -54*
COc1ccccc1-c1ccc([C@H]2[C@@H](CO)N3CCCCN(C(=O)NC4CCCC4)C[C@H]23)cc1 | -23*
COc1ccc(NC(=O)N2CCCCN3[C@@H](CO)[C@H](c4ccc(C#CCC(C)C)cc4)[C@@H]3C2)cc1 | -1
CCS(=O)(=O)N1CC2(C1)[C@@H](c1ccccc1)[C@H](CO)N2C(=O)C1CCCC1 | 11
CC(C)C[C@@H]1COCc2cn(nn2)CC[C@H](Cc2cccc(Cl)c2)C(=O)N1 | 1
CCCC(=O)N1CC2(C1)CN(Cc1ccncc1)[C@H](CO)c1[nH]c3cc(OC)ccc3c12 | 10
O=S(=O)(Cc1ccccc1)NCC[C@@H]1CC[C@@H](NS(=O)(=O)c2ccc(F)cc2)[C@H](CO)O1 | -2
COc1cccc(CN2CCCCN3[C@H](CO)[C@H](c4ccc(-c5cccc(C#N)c5)cc4)[C@@H]3C2)c1 | -3
C/C=C/c1ccc([C@@H]2[C@@H](CO)N3CCCCN(C(=O)Nc4cc(F)ccc4F)C[C@@H]23)cc1 | -13*
COc1ccc2c3c(n(C)c2c1)[C@H](CO)N(CC1CCOCC1)CC31CN(C(C)=O)C1 | 23
OC[C@@H]1Nc2ccc(-c3ccc(F)cc3)cc2[C@H]2[C@@H]1CCN2Cc1ccc(F)cc1 | -3
O=C(C1CC1)N1CCCCN2[C@H](CO)[C@@H](c3ccc(-c4cccc(F)c4)cc3)[C@H]2C1 | 0
COc1cccc(S(=O)(=O)N2CCCCN3[C@H](CO)[C@H](c4ccc(C#CCC(C)C)cc4)[C@@H]3C2)c1 | -49*
COc1ccc2c3c(n(C)c2c1)[C@@H](CO)N(C(=O)Nc1ccc(F)cc1)CC31CCN(CC2CCOCC2)CC1 | 15
CCNC(=O)[C@@H]1[C@@H](CO)[C@@H]2Cn3c(cccc3=O)[C@@H]2N1CC1CCCCC1 | 3
SMILES | DUX4 inh
Cc1cccc(-c2ccc(C3[C@@H]4CN(Cc5cccnc5)C[C@H]3N4)cc2)c1 (stereo partly specified) | 20
Cc1ccccc1S(=O)(=O)N1CC[C@@H]2[C@@H](CO)N(C)c3ccc(Br)cc3[C@@H]21 | -23*
CN1C(=O)c2cc(NS(=O)(=O)c3ccccc3Cl)ccc2OC[C@H]2O[C@@H](CC(=O)Nc3cc(F)ccc3F)CC[C@@H]21 | 0
CC(=O)N1[C@H](CO)[C@@H](c2ccccc2)C12CN(C(=O)c1cnccn1)C2 | 9
OC[C@@H]1Nc2ccc(-c3cccc(F)c3)cc2[C@@H]2[C@H]1CCN2Cc1ccncc1 | 1
C[C@H]1CN([C@@H](C)CO)C(=O)c2c(c3ccccc3n2C)-c2ccccc2CO[C@@H]1CN(C)C(=O)c1ccc(F)cc1 | -32*
N#Cc1cccc(-c2ccc(C3[C@@H]4CN(Cc5ccccc5)C[C@H]3N4)cc2)c1 (stereo partly specified) | -27*
CN(C)C(=O)c1cccc(-c2ccc(C3[C@@H]4CN(Cc5cncnc5)C[C@H]3N4)cc2)c1 (stereo partly specified) | 14
C[C@@H]1CN([C@H](C)CO)S(=O)(=O)c2ccc(-c3cccc(F)c3)cc2O[C@H]1CN(C)S(=O)(=O)c1ccccc1 | 2
C[C@H](CO)N1C[C@H](C)[C@@H](CN(C)C(=O)c2cc(Cl)cc(Cl)c2)OCc2ccccc2-c2c(n(C)c3ccccc23)C1=O | 13
COc1ccc(S(=O)(=O)N(C)C[C@@H]2OCCCC[C@@H](C)Oc3ccc(NC(=O)Nc4cccc5ccccc45)cc3C(=O)N([C@@H](C)CO)C[C@H]2C)cc1 | -1
CC(=O)N1CCCCN2[C@H](CO)[C@@H](c3ccc(C#Cc4ccccc4F)cc3)[C@H]2C1 | -7
